Measured values taken from PubChem BioAssay AID1851 (National Center for Advancing Translational Sciences (NCATS), 2009).
Hit rate of the full screen: of about 16,000 compounds, about 5,100 (32%) were called active. Not shown: some 25% with an inconclusive outcome. Calls follow the shape of the dose curve; as a rule, active = well fitted curve in the direction sought with a large enough effect; inconclusive = small, poorly fitted or top-dose-only effect, or effect the other way; inactive = no such curve, though single readings can be large or run the other way. This is one part of the list.

target: Cytochrome P450 3A4 (Homo sapiens) (UniProt P08684); experiment: Cytochrome panel assay with activity outcomes; details: recombinant CYP, pro-luciferin dealkylation, luminescence, p450-cyp3a4; series mostly up to 57.1 µM
% is scaled to controls: 0 for no effect and ±100 for the full control effect.

Chain of Cytochrome P450 3A4 (Homo sapiens) (P08684 whole entry, looked up): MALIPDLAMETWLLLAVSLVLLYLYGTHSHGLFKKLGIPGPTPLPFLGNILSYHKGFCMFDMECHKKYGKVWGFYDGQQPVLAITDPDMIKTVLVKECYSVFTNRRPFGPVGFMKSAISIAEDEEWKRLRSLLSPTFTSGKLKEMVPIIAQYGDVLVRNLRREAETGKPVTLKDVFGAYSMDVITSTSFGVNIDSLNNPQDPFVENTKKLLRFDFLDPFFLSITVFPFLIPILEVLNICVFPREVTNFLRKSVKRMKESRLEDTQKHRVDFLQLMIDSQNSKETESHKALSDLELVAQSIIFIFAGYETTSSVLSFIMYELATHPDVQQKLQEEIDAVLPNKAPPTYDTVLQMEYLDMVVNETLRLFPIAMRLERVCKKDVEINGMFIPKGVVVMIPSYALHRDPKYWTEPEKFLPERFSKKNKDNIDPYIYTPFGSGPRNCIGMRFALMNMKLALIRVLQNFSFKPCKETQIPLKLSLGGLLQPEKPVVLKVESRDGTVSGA

AC50, inactive:
C[C@@H]1CCN=C(N)S1, C#CCOC(=O)Nc1ccc(=O)n(Cc2c(Cl)cccc2Cl)c1, CCOc1ccc(NC(=O)N2CCC(C(N)=O)(N3CCCCC3)CC2)cc1, CN1CCCC[C@@H]1CCN1c2ccccc2Sc2ccc(S(C)=O)cc21 (some centres not stated), O=C(Cn1cnc([N+](=O)[O-])c1)NCc1ccc(F)cc1, COC(=O)C(C)(C(=O)OC)c1ccc([N+](=O)[O-])cn1, O=C(Nc1ccccc1)N1CC[C@@]2(CCCN(C(=O)c3ccco3)C2)C1, CCNc1ncc2nc(-c3ccc(Cl)cc3)c(=O)n(C3CC3)c2n1

AC50, active:
Cc1ccc(C(=O)C2=C(O)C(=O)N(CCCn3ccnc3)C2c2ccc(OC(C)C)cc2)o1 (configuration not stated) 7.94 µM, COC(=O)[C@@]1(Cc2ccc(F)cc2)[C@H]2c3cc(C(=O)N4CCCC4)n(Cc4cccc5ccccc45)c3C[C@H]2CN1C(=O)c1ccccc1 2 µM, CC(=O)c1cccc(NC(=O)/C(=C\c2ccco2)NC(=O)c2cccs2)c1 20 µM, Oc1[nH]c2ccccc2c1/C=N/c1nccs1 15.8 µM, Cc1ccc2nc(SCc3nc4c(cnn4-c4ccccc4)c(=O)[nH]3)[nH]c2c1 10 µM, O=C(Nc1cccc2ccccc12)c1ccccc1 3.16 µM, O=C(CSc1nc2ccccc2s1)Nc1nccs1 10 µM, CCOC(=O)COc1c(OC)cc(Cl)cc1C1Nc2ccccc2C(=O)N1c1cccc(C)c1 (configuration not stated) 3.98 µM, CCc1ccccc1NC(=S)NCc1ccc2c(c1)OCO2 4.47 µM, CCOC(=O)c1cc(-c2ccccc2)sc1NC(=S)Nc1cc(C)ccn1 2.82 µM, COC(=O)c1c(-c2ccc3ccccc3c2)csc1NC(=O)Cc1ccc(OC)c(OC)c1 1.78 µM, COc1cccc(-c2noc(Cn3nc(C)c([N+](=O)[O-])c3C)n2)c1 14.1 µM, CC(=O)NCCNc1ncncc1-c1ccc(N(C)C)cc1 2 µM, CNC(=S)N1N=C(c2ccc(OC)cc2)CC1c1ccc(N(C)C)cc1 (configuration not stated) 3.98 µM

activity, negative = inhibition, inactive:
CC(=O)c1cn(CCCCCCCCCCn2cc(C(C)=O)c(=O)[nH]c2=O)c(=O)[nH]c1=O 2.06% [at 2.29 µM], CSc1nnnc2ccccc12 -8.64% [at 11.4 µM], N#C/C(=C\Nc1ccccn1)C(=O)c1ccco1 -18.7% [at 11.4 µM], CC(=O)Nc1ccc(Cc2ccc3[nH]c(=O)cc(C)c3c2)cc1 -20.4% [at 11.4 µM], C(=Nc1cnc2ccccc2c1)c1ccc2ccccc2n1 -12.4% [at 11.4 µM]
